Measured values taken from the supplement of paper PMC10849652.
Of roughly 8,800 targets only a part is listed; those with a hit were picked by preference. About 0.5% of all pairs of compound and target were hits.

Legend:
Assay in all cases: log2 fold change, soluble protein after heating vs DMSO (PISA); higher = thermal stabilisation; K562 lysate, 10 uM; active = over 0.2 and 3.5 SD of the protein, either way, in both replicates (recomputed)
[1] = compound: C1=CC=C(C=C1)[C@H](COC2=CC3=C(C=C2)NC(=O)N3)NC(=O)C4=CC=CN(C4=O)CC5=CC(=C(C=C5)F)F
How it was run: (§1)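 Dounce homogenisation of K562 pellets in PBS pH 7.4 with 1 mM MgCl2 produced a crude extract, used at 1 mg/mL protein. Exposure to 10 μM compound lasted 30 min, and aliquots were then heated for 3 min across 48°C-58°C, pooled and brought to 0.5% NP-40 at 4°C. The supernatant after 21,000xg for 90 min was quantified by TMTpro 16plex LC-MS/MS with channel sums equalised. Duplicate values are given as log-two fold change in thermal stability relative to solvent controls.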

[2] = compound: CC1=C(SC2=C1C(=N[C@H](C3=NN=C(N32)C)CC(=O)N)C4=CC=C(C=C4)Cl)C
How it was run: as §1

[3] = compound: CC1=C2C(=CC=C1)N=C(N(C2=O)C3=CC=CC=C3C)CN4C=NC5=C(N=CN=C54)N
How it was run: as §1

[4] = compound: Cc1sc2c(c1C)C(c1ccc(Cl)cc1)=N[C@@H](CC(=O)OC(C)(C)C)c1nnc(C)n1-2
How it was run: as §1

[5] = compound: c1ccc([C@@H]2C[C@H]2NC2CCNCC2)cc1
How it was run: as §1

Measured: log2 fold change

EPB41, A0A2R8Y783
inactive: [1] -0.056 | [2] -0.031 | [3] 0.142 | [4] -0.131 | [5] 0.033

ETFRF1 (UniProt Q6IPR1)
UniProt Q6IPR1, sequence (Q6IPR1 whole entry, looked up): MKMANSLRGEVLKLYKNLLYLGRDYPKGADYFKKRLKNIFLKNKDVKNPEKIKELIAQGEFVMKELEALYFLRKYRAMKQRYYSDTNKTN
inactive: [1] 0.021 | [2] 0.058 | [3] -0.031 | [4] -0.02 | [5] 0.066

FYCO1 isoform 4 (UniProt Q9BQS8)
inactive: [1] 0.01 | [2] 0.037 | [3] 0.03 | [4] 0.023 | [5] -0.1

GIGYF2 (UniProt Q6Y7W6)
inactive: [1] 0.047 | [2] -0.054 | [3] 0.011 | [4] -0.076 | [5] 0.033

GEMIN4 (UniProt P57678)
inactive: [1] -0.036 | [2] -0.015 | [3] -0.014 | [4] 0.04 | [5] 0.041

FREM2 (UniProt Q5SZK8)
inactive: [1] 0 | [2] 0.074 | [3] 0.003 | [4] -0.133 | [5] -0.212

FYB1 isoform 3 (UniProt O15117)
inactive: [1] 0.011 | [2] 0.039 | [3] 0.095 | [4] 0.008 | [5] 0.051

EP400 isoform 5 (UniProt Q96L91)
UniProt Q96L91, sequence (Q96L91 whole entry, looked up): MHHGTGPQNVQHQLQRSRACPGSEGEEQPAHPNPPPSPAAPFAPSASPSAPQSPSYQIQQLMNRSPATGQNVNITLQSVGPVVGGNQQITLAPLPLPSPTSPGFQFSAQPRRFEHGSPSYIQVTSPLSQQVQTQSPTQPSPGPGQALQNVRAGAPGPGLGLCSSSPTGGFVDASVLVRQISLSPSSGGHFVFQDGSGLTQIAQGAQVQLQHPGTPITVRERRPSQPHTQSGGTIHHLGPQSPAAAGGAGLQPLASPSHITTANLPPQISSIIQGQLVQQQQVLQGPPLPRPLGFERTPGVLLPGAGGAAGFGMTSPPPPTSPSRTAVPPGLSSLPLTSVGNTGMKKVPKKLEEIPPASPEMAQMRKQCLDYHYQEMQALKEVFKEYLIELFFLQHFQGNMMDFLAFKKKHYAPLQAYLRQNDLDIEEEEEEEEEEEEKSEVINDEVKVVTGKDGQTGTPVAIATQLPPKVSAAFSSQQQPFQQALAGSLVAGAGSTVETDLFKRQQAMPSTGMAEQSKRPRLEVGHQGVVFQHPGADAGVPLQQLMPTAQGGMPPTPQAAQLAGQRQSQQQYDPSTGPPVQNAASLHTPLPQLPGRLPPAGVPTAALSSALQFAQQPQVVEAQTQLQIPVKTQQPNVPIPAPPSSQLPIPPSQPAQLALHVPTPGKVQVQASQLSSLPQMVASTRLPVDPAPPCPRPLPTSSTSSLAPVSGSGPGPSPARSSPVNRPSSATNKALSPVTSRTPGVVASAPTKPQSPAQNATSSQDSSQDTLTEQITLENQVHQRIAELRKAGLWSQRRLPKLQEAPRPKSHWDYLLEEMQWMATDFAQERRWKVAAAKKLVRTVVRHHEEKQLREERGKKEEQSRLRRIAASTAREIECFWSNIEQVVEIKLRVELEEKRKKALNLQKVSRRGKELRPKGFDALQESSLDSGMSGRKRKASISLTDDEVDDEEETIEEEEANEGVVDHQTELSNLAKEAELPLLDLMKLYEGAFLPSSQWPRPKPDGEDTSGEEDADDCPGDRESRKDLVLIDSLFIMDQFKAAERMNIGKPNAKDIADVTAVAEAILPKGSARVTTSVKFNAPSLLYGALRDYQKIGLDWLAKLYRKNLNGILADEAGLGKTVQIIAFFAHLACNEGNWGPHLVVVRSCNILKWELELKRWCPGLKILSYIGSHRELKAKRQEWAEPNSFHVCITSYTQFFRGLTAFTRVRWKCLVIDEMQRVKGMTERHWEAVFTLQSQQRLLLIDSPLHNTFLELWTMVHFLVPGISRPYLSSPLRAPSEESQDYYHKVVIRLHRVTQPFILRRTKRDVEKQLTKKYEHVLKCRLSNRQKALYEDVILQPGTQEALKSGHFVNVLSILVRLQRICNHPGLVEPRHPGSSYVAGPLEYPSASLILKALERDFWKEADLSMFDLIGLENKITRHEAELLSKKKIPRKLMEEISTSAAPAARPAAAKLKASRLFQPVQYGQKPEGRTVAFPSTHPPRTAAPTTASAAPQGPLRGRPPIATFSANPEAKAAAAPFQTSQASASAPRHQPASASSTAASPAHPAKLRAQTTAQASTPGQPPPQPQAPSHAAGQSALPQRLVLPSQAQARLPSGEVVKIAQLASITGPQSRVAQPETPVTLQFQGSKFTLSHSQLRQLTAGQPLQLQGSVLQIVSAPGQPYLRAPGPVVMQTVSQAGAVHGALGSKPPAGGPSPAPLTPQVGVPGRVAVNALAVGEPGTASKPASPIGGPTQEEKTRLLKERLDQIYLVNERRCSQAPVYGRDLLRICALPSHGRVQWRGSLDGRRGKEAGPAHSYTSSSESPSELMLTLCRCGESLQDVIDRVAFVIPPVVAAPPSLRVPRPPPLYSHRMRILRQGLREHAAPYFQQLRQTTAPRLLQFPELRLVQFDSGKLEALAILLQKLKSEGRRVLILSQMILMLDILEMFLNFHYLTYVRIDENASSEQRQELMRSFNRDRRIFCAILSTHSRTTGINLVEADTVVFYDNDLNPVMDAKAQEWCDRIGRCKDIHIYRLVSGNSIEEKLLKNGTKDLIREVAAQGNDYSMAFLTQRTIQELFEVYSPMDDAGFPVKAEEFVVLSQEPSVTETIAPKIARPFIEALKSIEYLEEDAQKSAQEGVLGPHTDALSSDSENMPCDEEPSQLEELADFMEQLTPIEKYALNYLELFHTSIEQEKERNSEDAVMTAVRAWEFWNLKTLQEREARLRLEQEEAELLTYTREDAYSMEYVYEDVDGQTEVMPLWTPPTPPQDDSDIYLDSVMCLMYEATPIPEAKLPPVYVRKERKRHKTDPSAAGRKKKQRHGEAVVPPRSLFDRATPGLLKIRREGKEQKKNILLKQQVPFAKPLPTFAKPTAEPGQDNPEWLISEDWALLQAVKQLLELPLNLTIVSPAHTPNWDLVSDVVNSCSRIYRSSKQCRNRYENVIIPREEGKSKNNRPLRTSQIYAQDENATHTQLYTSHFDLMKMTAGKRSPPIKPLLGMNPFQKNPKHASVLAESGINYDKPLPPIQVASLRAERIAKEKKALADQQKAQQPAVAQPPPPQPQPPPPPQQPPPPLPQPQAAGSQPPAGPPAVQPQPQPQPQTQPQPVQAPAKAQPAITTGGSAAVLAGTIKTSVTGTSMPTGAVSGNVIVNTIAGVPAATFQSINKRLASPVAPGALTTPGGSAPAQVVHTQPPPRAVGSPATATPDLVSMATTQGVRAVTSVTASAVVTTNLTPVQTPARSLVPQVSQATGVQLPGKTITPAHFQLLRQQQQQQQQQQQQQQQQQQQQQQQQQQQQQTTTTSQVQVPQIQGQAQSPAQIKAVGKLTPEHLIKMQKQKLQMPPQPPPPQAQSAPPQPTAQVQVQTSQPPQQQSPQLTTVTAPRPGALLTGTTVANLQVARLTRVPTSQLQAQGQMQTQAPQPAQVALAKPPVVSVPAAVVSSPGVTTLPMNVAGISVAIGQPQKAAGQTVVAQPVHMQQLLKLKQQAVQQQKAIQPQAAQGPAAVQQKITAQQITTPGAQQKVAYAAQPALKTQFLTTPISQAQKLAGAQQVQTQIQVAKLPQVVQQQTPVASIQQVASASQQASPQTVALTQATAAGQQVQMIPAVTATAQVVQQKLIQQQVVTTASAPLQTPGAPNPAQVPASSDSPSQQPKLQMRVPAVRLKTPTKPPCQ
inactive: [1] -0.008 | [2] 0.024 | [3] -0.014 | [4] 0.06 | [5] 0.016

FKBP1A (UniProt P62942)
UniProt P62942, sequence (P62942 whole entry, looked up): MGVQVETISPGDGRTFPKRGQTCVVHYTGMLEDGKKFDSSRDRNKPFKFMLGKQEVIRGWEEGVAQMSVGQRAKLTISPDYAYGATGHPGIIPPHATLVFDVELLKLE
inactive: [1] 0.011 | [2] -0.134 | [3] -0.069 | [4] -0.01 | [5] -0.214

GALNT2 (UniProt Q10471)
inactive: [1] 0.018 | [2] -0.009 | [3] 0.021 | [4] 0.004 | [5] -0.021

EIF2AK1 (UniProt Q9BQI3)
inactive: [1] 0.006 | [2] -0.035 | [3] -0.007 | [4] -0.022 | [5] -0.041

EXTL2 (UniProt Q9UBQ6)
inactive: [1] 0.208 | [2] 0.235 | [3] -0.059 | [4] -0.185 | [5] 0.028

EXOC1 (UniProt Q9NV70)
inactive: [1] -0.011 | [2] 0.032 | [3] 0.013 | [4] 0.02 | [5] 0.068

FBRSL1, A0A3B3IRR3
inactive: [1] 0.002 | [2] 0.005 | [3] -0.021 | [4] 0.02 | [5] -0.028

FUBP3 (UniProt Q96I24)
inactive: [1] -0.052 | [2] 0.019 | [3] -0.007 | [4] -0.01 | [5] 0.011

DYRK1A (UniProt Q13627)
inactive: [1] -0.019 | [2] 0.003 | [3] -0.014 | [4] 0.019 | [5] 0.031

GDPD1 (UniProt Q8N9F7)
inactive: [1] -0.047 | [2] 0.018 | [3] 0.117 | [4] 0.024 | [5] -0.036

ECH1 (UniProt Q13011)
inactive: [1] -0.059 | [2] 0.008 | [3] -0.006 | [4] -0.026 | [5] 0.012

FOXJ3 (UniProt Q9UPW0)
inactive: [1] 0.004 | [2] -0.072 | [3] 0.013 | [4] -0.021 | [5] -0.026

EED, A0A5F9ZI63
inactive: [1] 0.022 | [2] -0.01 | [3] 0.027 | [4] -0.007 | [5] -0.011

GGA2 (UniProt Q9UJY4)
inactive: [1] -0.055 | [2] 0.011 | [3] -0.085 | [4] 0.062 | [5] 0.032

GABPB1 (UniProt Q06547)
inactive: [1] 0.044 | [2] -0.013 | [3] -0.04 | [4] -0.001 | [5] 0.132

FBXO9 (UniProt Q9UK97)
inactive: [1] -0.07 | [2] -0.112 | [3] -0.002 | [4] 0.089 | [5] 0.095

FIG4 (UniProt Q92562)
inactive: [1] -0.107 | [2] -0.108 | [3] 0.037 | [4] 0.039 | [5] -0.037

EIF3I (UniProt Q13347)
inactive: [1] -0.038 | [2] 0.022 | [3] 0.01 | [4] 0.019 | [5] 0.033

FPGT (UniProt O14772)
inactive: [1] 0.007 | [2] -0.003 | [3] 0.07 | [4] -0.006 | [5] 0.104

ERBIN isoform 8 (UniProt Q96RT1)
inactive: [1] -0.012 | [2] 0.02 | [3] -0.04 | [4] 0.037 | [5] -0.048

ERI1 (UniProt Q8IV48)
UniProt Q8IV48, sequence (Q8IV48 whole entry, looked up): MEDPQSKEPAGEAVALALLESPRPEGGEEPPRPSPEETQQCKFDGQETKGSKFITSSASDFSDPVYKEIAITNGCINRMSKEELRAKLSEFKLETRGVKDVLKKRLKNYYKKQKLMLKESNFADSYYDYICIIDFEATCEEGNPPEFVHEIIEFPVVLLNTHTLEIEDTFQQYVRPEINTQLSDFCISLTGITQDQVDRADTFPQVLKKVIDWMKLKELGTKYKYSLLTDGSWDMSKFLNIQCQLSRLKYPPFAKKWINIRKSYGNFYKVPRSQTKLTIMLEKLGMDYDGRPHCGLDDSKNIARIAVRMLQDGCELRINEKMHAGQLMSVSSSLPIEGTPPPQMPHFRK
inactive: [1] 0.071 | [2] -0.061 | [3] -0.022 | [4] -0.015 | [5] 0.056

EIF2D (UniProt P41214)
inactive: [1] -0.007 | [2] -0.012 | [3] 0.044 | [4] 0.003 | [5] 0.049

EXOC6 (UniProt Q8TAG9)
inactive: [1] -0.035 | [2] -0.022 | [3] -0.006 | [4] 0.037 | [5] 0.151

EXOC4 (UniProt Q96A65)
UniProt Q96A65, sequence (Q96A65 whole entry, looked up): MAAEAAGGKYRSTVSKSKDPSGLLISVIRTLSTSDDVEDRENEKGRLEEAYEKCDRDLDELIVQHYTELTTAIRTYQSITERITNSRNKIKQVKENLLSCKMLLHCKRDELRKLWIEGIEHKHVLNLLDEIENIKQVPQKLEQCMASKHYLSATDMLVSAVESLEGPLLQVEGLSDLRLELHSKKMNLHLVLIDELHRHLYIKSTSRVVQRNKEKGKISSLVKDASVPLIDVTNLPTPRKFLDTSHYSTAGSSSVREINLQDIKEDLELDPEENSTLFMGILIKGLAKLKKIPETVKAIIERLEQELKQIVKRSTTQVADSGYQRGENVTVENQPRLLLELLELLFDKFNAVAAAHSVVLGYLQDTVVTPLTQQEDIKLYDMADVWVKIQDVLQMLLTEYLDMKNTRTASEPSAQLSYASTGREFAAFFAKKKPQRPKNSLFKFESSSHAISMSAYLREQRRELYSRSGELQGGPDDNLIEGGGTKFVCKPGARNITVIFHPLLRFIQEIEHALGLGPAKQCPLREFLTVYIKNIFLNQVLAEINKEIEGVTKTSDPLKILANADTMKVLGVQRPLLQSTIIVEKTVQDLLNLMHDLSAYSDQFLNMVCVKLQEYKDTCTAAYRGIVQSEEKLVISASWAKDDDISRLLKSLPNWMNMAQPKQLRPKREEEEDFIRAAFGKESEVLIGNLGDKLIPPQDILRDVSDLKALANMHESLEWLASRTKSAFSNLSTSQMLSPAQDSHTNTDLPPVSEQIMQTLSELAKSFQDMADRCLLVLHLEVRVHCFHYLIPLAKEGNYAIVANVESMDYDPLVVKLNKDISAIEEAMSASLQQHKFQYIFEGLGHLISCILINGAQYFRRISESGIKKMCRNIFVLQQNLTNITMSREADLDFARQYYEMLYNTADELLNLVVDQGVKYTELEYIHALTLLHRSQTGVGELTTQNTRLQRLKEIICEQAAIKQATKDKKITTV
inactive: [1] -0.001 | [2] 0.009 | [3] 0.016 | [4] 0.063 | [5] 0.054

FCHO1 (UniProt O14526)
inactive: [1] -0.026 | [2] 0.066 | [3] -0.025 | [4] 0.009 | [5] 0.027

DST (UniProt Q03001)
inactive: [1] -0.002 | [2] 0.042 | [3] 0.111 | [4] -0.061 | [5] -0.077

EEF1AKNMT (UniProt Q8N6R0)
inactive: [1] -0.012 | [2] -0.073 | [3] 0.013 | [4] 0.018 | [5] 0.042

FDX2 (UniProt Q6P4F2)
UniProt Q6P4F2, sequence (Q6P4F2 whole entry, looked up): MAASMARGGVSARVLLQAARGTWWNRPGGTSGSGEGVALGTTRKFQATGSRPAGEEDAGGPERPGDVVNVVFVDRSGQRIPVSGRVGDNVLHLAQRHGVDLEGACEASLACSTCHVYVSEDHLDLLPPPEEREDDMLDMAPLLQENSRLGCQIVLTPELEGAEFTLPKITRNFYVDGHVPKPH
inactive: [1] -0.039 | [2] 0.021 | [3] -0.012 | [4] 0.062 | [5] -0.05

GBF1 (UniProt Q92538)
inactive: [1] -0.044 | [2] 0 | [3] 0.005 | [4] 0.016 | [5] 0.011

FASTKD2 (UniProt Q9NYY8)
inactive: [1] -0.013 | [2] 0.044 | [3] 0.018 | [4] 0.017 | [5] 0.002

ENSA isoform 3 (UniProt O43768)
UniProt O43768, sequence (O43768 whole entry, looked up): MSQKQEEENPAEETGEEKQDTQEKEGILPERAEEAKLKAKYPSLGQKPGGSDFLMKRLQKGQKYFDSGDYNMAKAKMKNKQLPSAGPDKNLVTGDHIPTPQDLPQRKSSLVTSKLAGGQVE
inactive: [1] 0.037 | [2] -0.027 | [3] -0.024 | [4] -0.008 | [5] 0.02

EIF2AK2 (UniProt P19525)
inactive: [1] 0.01 | [2] -0.002 | [3] -0.027 | [4] 0.216 | [5] 0.03

DUS3L (UniProt Q96G46)
inactive: [1] 0.084 | [2] -0.001 | [3] 0.005 | [4] -0.001 | [5] 0.098

ERLIN1 (UniProt O75477)
inactive: [1] -0.03 | [2] 0.039 | [3] 0.02 | [4] 0.029 | [5] -0.033

ECI2 (UniProt O75521)
inactive: [1] 0.019 | [2] -0.005 | [3] 0.014 | [4] -0.009 | [5] -0.045

FANCI (UniProt Q9NVI1)
inactive: [1] -0.051 | [2] -0.009 | [3] 0.029 | [4] 0.015 | [5] 0.088

G6PD isoform 2 (UniProt P11413)
inactive: [1] 0.023 | [2] -0.002 | [3] 0.011 | [4] 0.053 | [5] 0.075

EEF1A1, A0A087WVQ9
inactive: [1] -0.053 | [2] 0.093 | [3] -0.042 | [4] -0.001 | [5] 0.049

FAM83D (UniProt Q9H4H8)
inactive: [1] -0.021 | [2] 0.023 | [3] 0.035 | [4] -0.02 | [5] -0.006

GEMIN5 (UniProt Q8TEQ6)
inactive: [1] -0.015 | [2] 0.025 | [3] 0.016 | [4] -0.002 | [5] 0.036

EP300 (UniProt Q09472)
inactive: [1] -0.048 | [2] -0.013 | [3] 0.025 | [4] 0.005 | [5] -0.016

GAPDH (UniProt P04406)
inactive: [1] 0.004 | [2] 0.008 | [3] -0.018 | [4] 0.008 | [5] 0.052

GGT7 (UniProt Q9UJ14)
inactive: [1] -0.138 | [2] 0.017 | [3] 0.103 | [4] -0.015 | [5] -0.048

FADS1, A0A0A0MR51
inactive: [1] 0.071 | [2] -0.019 | [3] -0.027 | [4] -0.035 | [5] 0.013

EXOC2 (UniProt Q96KP1)
inactive: [1] -0.01 | [2] -0.018 | [3] -0.013 | [4] -0.019 | [5] 0.063

EIF2B4 isoform 2 (UniProt Q9UI10)
inactive: [1] -0.026 | [2] 0.04 | [3] 0.037 | [4] -0.007 | [5] 0.042
